Measurements reported in PubChem BioAssay (NCI).
Compounds without any hit were thinned out: in the full panel of roughly 83,000, 20% have a hit.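 Compound tested at a single concentration for 48 hours in 96-well plates; a percent growth value below 10 was scored as active.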 Values without a mark were called inactive. Activity calls are given as the source filed them.

system: HL-60(TB) leukemia; assay: NCI-60 one-dose screen, 48 h (100 = growth as untreated, 0 = no growth, -100 = all killed); conditions: 10 µM unless noted

SMILES | growth
O=C(Nc1ccc(N=Cc2c(O)[nH]c3ccccc23)cc1)Nc1nccs1 | 42%
O=C(c1ccc(Cl)cc1)C1[C@H](c2ccc(Cl)cc2)[C@@H](c2ccccc2)NC12C(=O)Nc1ccc(Br)cc12 (stereo not given in full) | 22.3%
CN1CCN(c2ccc(Nc3nc(NCCNC(=O)c4ccccc4)c4sccc4n3)cc2)CC1 | 22.2%
C=CC(=O)N1CC=C(c2cc3c(N[C@H](C)c4ccccc4)ncnc3[nH]2)CC1 | 104%
O=[N+]([O-])c1ccc(NC(=S)NNC(=S)Nc2ccc(F)cc2)cc1 | 84.8%
O=[N+]([O-])c1cc(/C=N/Nc2nc(N/N=C/c3ccc(Cl)c([N+](=O)[O-])c3)nc(N3CCCCC3)n2)ccc1Cl | 41.9%
CCOC(=O)c1c(NCC(=O)Nc2cccc([N+](=O)[O-])c2)sc(C(C)=O)c1C | -18.4% (active)
Clc1ccc2oc3c(NCCCN4CCOCC4)c4ccccc4nc3c2c1 | 20.8%
C=C1C(=O)O[C@@H]2/C=C(/C)C3=CC(=O)[C@@](C)(C[C@H](OC(=O)/C(C)=C\C)[C@@H]12)O3 | -11.9% (active)
O=C(N/N=C/c1ccc(Cl)s1)c1[nH]c2ccc(Br)cc2c1-c1ccccc1 | -44.1% (active)
O=C1c2c(c3c4cccnc4[nH]c3c3ccc4ccccc4c23)C(=O)N1CCN1CCOCC1 | 42.2%
Clc1ccc(-c2cn3cc(Cc4ccc(Cl)c(Cl)c4)sc3n2)cc1 | 80.3%
C#C[C@]1(O)CC[C@H]2[C@@H]3CC=C4c5sc(Nc6cccc(Cl)n6)nc5CC[C@]4(C)[C@H]3CC[C@@]21C | -15.6% (active)
COc1cc([C@H]2OC[C@H]3[C@@H]2CO[C@@H]3c2ccc(O)c(OC)c2)ccc1O | 93.5%
COc1ccc([C@H]2c3[nH]c4ccccc4c3C[C@@H]3C(=O)N(C4CCN(Cc5ccccc5)CC4)CC(=O)N23)c(OC)c1 | 50.7%
Fc1ccc(-c2cc3nc(C(Cl)Cl)nc(-c4ccccc4)n3n2)cc1 | -17.3% (active)
O=S(=O)(NCCCNc1nccc(-c2[nH]c(-c3ccccc3)nc2-c2ccc(Cl)c(O)c2)n1)c1cccc(F)c1 | 35.6%
C/C(=N\O)[C@H]1C[C@]23CC[C@]4(C)[C@H](CC[C@@H]5[C@@]6(C)CC/C(=N/O)C(C)(C)[C@@H]6CC[C@]54C)[C@H]2[C@H](C)C1(C)OC3 | 121%
COc1cc(C(=O)c2cc(C(C)=O)c3cccc(C)n23)cc(OC)c1OC | 10.7%
Fc1ccc(-c2cc3nc(C(Cl)Cl)nc(-c4ccc(Cl)cc4)n3n2)cc1 | -4.23% (active)

SMILES | growth
COc1ccc(S(=O)(=O)NCCCNc2nccc(-n3cnc4ccccc43)n2)cc1 | 110%
NS(=O)(=O)c1ccc(Nc2nc(N/N=C/c3ccc([N+](=O)[O-])cc3)nc(Nc3ccccc3)n2)cc1 | 35%
O=S(=O)(Nc1ccc2c(c1)OCO2)c1ccc(-c2cnc(C3CC3)o2)cc1 | 3.52% (active)
C[C@@H]1C[C@H]2C(=O)O[C@@H](C)C(NC(=O)[C@H](Cc3cc(F)cc(F)c3)NC(=O)Nc3ccc(Cl)cc3F)C(=O)N3CCC[C@H]3C(=O)N3CCCC[C@H]3C(=O)N[C@@H](CO)C(=O)N2C1 (stereo not given in full) | 13.5%
CN1CCN(Cc2ccc(NC(=O)c3cncc(C#Cc4cnc5ccc(OC6CCOCC6)nn45)c3)cc2C(F)(F)F)CC1 | -43.8% (active)
COc1ccc(C(=O)/C=C/c2ccc(OCc3ccc(C)cc3)c(OC)c2)cc1OC | 40.7%
O=C1c2c(c3c4cccnc4[nH]c3c3ccc4ccccc4c23)C(=O)N1CCO | 97.1%
CC(C)(O)c1cncc(-c2ccc3ncnc(N4CCc5cc(F)c(Cl)cc54)c3c2)c1 | 1.38% (active)
Cc1csc(/N=C(N)/N=C(\N)c2cccnc2)n1 | 65.9%
CC[C@H](C)[C@H]1NC(=O)[C@@H]([C@H](O)C(C)C)NC(=O)[C@@H](C)N(C)C(=O)[C@H](C)N(C)C(=O)[C@H](CC(C)C)NC(=O)[C@H](CC(C)C)N(C)C(=O)[C@H](C)N(C)C1=O | -19.4% (active)
COc1cc2oc(-c3cccc(N)c3)cc(=O)c2c(OC)c1OC | 96.8%
Cn1cc(-c2nn3cc(-c4ccncc4)nc3s2)c2cc(Cl)ccc21 | -16% (active)
C=C(C)C(=O)O[C@H]1C[C@@]2(C)OC(=CC2=O)/C(CO)=C\[C@H]2OC(=O)C(=C)[C@H]12 | -31.2% (active)
Cc1cc2ncc(-c3cc4ccccc4c(N4CCN(C)CC4)n3)nc2cc1C | -31.9% (active)
O=C(O)c1cn(C2CC2)c2cc(N3CCN(C(=O)CN4C(=O)CSC4=O)CC3)c(F)cc2c1=O | 135%
O=C(c1ccc(O)c(C(=O)N2Cc3ccc(OCCC[P+](c4ccccc4)(c4ccccc4)c4ccccc4)cc3C2)c1)N1Cc2cccc(F)c2C1 | 57.8%
COc1ccccc1/C=C1\Oc2ccc(O)c(O)c2C1=O | 76.1%
O=C(N/N=C\c1ccc(F)cc1)c1ccc2nc(-c3ccc(Br)cc3)[nH]c2c1 | 78.8%
C#Cc1nc(C(=O)NCCCCCCC(=O)NO)cs1 | -51.7% (active)
Nc1ncc(-c2ccc3ncnc(N4CCc5cc(F)c(Cl)cc54)c3c2)cc1CO | -23.4% (active)
